Compound activity deposited in PubChem by National Center for Advancing Translational Sciences (NCATS).
The list is not random: actives were taken first. Their share in the collection is about 19%.
DT40 TDP1 CPT – DT40-hTDP1 cell growth loss with CPT; Potency, µM (series often up to 46.2 µM), usual class: inhibitors; actives 12% (n = 420,000); chicken DT40 Tdp1-/-;hTDP1 cells + 20 nM CPT, ATP luminescence, 48 h; AID 686979; note: nearly all actives have a fitted effect of over 55% in size
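Cell growth measured by CellTiter-Glo luminescence after a minimum 48 h, 37 C compound exposure with 20 nM CPT in Tdp1-knockout DT40 cells stably expressing hTDP1, seeded 400/well; qHTS titration format.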
IL1B secr inh – inflammasome signaling inhibition, IL-1 beta readout; THP-1 LPS/ATP IL-1B secretion, AlphaLISA, 16 h; hits give low values; activity change, % at 57.5 µM; actives 4.7% (n = 360,000); AID 743279; in the data active = activity change below about -50%; inconclusive = mostly about -30% to -49%
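THP-1 cells pretreated 1 hr with compounds (up to 57.5 uM final), then stimulated with LPS (250 ng/mL final) plus ATP (1.25 mM final); secreted IL-1B measured by AlphaLISA after 16 hr, decreased signal indicating inhibition.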
HT1080 IDH1KD tx – kills HT-1080 cells with IDH1 knockdown | HT-1080 IDH1 knockdown viability, ATP luminescence, 48 h | Potency, µM (top dose mostly 46.1 µM), hits mostly cytotoxic | actives 2% (n = 360,000) | AID 686971
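Luminescent ATP read-out (CellTiter-Glo, 10 min at room temperature) after 48 h compound exposure at 37 °C gave viability of IDH1-knockdown HT-1080 cells. Activity was normalised to DMSO and cell-free wells, then fitted as concentration-response curves.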
HT1080NT lethal – kills 2HG-producing HT-1080-NT fibrosarcoma cells; HT-1080-NT fibrosarcoma viability, CellTiter-Glo ATP luminescence, 48 h; AID 686970; Potency, µM (titrated, usually from 46.1 µM), actives largely listed as cytotoxic; actives 1.6% (n = 360,000);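 note: NT is the 2HG producing partner of a matched IDH1 knockdown line; nearly all actives have a fitted effect of over 55% in size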
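HT-1080-NT; 750 cells/well; 5% FBS RPMI; 48 h compound, 37 degrees C; CellTiter-Glo luminescence; curve fitting and curve-class assignment.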
DT40 TDP1 no CPT – qHTS for Inhibitors of human tyrosyl-DNA phosphodiesterase 1 (TDP1): qHTS in cells in absence of CPT. DT40 Tdp1-/- hTDP1 cells, no CPT, ATP luminescence, 48 h. Potency, µM (top dose mostly 46.2 µM), usual class: inhibitors. actives 15% (n = 420,000); note: nearly all actives have a fitted effect of over 55% in size
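Cells were dispensed at 400 per well, compounds added by pin tool, plates incubated ≥48 hr at 37 °C, then CellTiter-Glo added for 30 min at room temperature before luminescence reading. Line: DT40 Tdp1-/- complemented with hTDP1; camptothecin omitted.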
Large screens that a line does not name were inactive. Unless noted, calls come from the whole dose curve; as a rule, active = well fitted curve in the direction sought with a large enough effect; inconclusive = small, poorly fitted or top-dose-only effect, or another doubt; inactive = no such curve, though single readings can be large; an effect the other way counts as inactive or inconclusive.

Cc1ccc(NC2=NC(c3ccccc3)n3c(nc(C)cc3=O)N2)c(C)c1 (centres undefined)	IL1B secr inh -74
COCCNc1nc(Nc2ccc(F)cc2)c2sccc2n1	DT40 TDP1 CPT 18µM, HT1080NT lethal inconclusive, DT40 TDP1 no CPT 12µM
O=C(Cn1nnc(-c2ccccc2F)n1)NCc1ccco1	none
NC(=O)c1ccccc1N/C=C/C(=O)c1ccc(Cl)cc1Cl	DT40 TDP1 CPT inconclusive, IL1B secr inh -54.8, DT40 TDP1 no CPT 18.4µM
CCCCN(CCCC)C(=S)[S-].CCCCN(CCCC)C(=S)[S-].[Zn+2]	none (no result: IL1B secr inh, HT1080 IDH1KD tx, HT1080NT lethal)
CNc1nc(-c2ccc(OC)cc2)c(-c2ccc(OC)cc2)s1	none
O=C(COc1ccc([N+](=O)[O-])cc1)Nc1ccc(N2CCN(C(=O)c3ccco3)CC2)cc1	DT40 TDP1 CPT 9.2µM, DT40 TDP1 no CPT 5.8µM
C=CC[C@@H](CC(=O)N[C@H](CO)Cc1ccccc1)C(=O)N[C@H](COC(=O)[C@H](CC=C)CC(=O)OC(C)(C)C)Cc1c[nH]c2ccccc12	DT40 TDP1 CPT inconclusive, HT1080 IDH1KD tx inconclusive, HT1080NT lethal inconclusive, DT40 TDP1 no CPT inconclusive
Cc1ccc(C(=O)Nc2ccc(Oc3ccc(C(=O)O)c(C(=O)O)c3)cc2)cc1C	DT40 TDP1 CPT 23µM
O=C(NCc1ccccc1)c1cc(C2CCCN(C(=O)CCCc3ccccc3)C2)on1 (centres undefined)	DT40 TDP1 CPT 15µM, DT40 TDP1 no CPT 15µM
CCc1nc2c(OCc3ccc(F)c(F)c3)cccn2c1N(C)C(=O)c1ccc(C)cc1	DT40 TDP1 CPT 23.1µM, DT40 TDP1 no CPT 9.2µM
COc1ccccc1OCC(=O)N(Cc1nc(-c2ccccc2)no1)C1CCCCC1	DT40 TDP1 CPT 23µM, DT40 TDP1 no CPT 21µM
CCNC(=S)N(CCc1c(C)[nH]c2ccccc12)Cc1cccnc1	DT40 TDP1 CPT inconclusive, DT40 TDP1 no CPT inconclusive
CC(NCC(O)COc1ccccc1)C1COc2ccccc2O1 (centres undefined)	none
COc1ncnc(OC)c1S(=O)(=O)NCc1ccccc1	none
N#CCC(=O)c1sccc1-n1cccc1	none
CN(CC(=O)Nc1ccc(Cl)c(Cl)c1)C(=O)c1ccccc1SCC(=O)N1CCCC1	DT40 TDP1 CPT inconclusive, DT40 TDP1 no CPT 23µM
COc1ccc(S(=O)(=O)Nc2ccc3c(c2)n(C)c(=O)n3C)cc1	none
C[C@@H]1CN([C@H](C)CO)C(=O)CCCn2nncc2CO[C@H]1CN(C)Cc1ccncc1	none
COc1ccc2[nH]cc(CCNC(=O)Cc3ccc(Cl)cc3)c2c1	none
COc1cc(NS(=O)(=O)c2cc(NC(C)=O)ccc2OC)c(OC)cc1NC(=O)c1ccccc1	none
Cc1csc2nc(O)c(C(=O)NC3CCCCC3C)c(=O)n12 (centres undefined)	DT40 TDP1 CPT inconclusive, DT40 TDP1 no CPT 18µM
COc1ccccc1CCNC(=O)C(=O)NCC(c1ccco1)S(=O)(=O)c1ccc(C)cc1 (centres undefined)	DT40 TDP1 CPT 21µM, DT40 TDP1 no CPT inconclusive (no result: IL1B secr inh, HT1080 IDH1KD tx, HT1080NT lethal)
Cc1cccc(N2CCN(C(=O)CN3CCOc4ccccc43)CC2C)c1 (centres undefined)	DT40 TDP1 CPT 23µM, DT40 TDP1 no CPT inconclusive
C=CCN(C(=O)c1csnn1)C(C(=O)NCc1ccccc1)c1cccs1 (centres undefined)	none
COc1ccc(NC(=O)c2ccc(NC(=O)CN3CCN(c4ccccc4OC)CC3)cc2)cc1	DT40 TDP1 CPT inconclusive, HT1080 IDH1KD tx inconclusive, HT1080NT lethal inconclusive, DT40 TDP1 no CPT 18µM
CCC1CCCCN1c1nc(-c2ccncc2)nc2ccccc12 (centres undefined)	DT40 TDP1 CPT 29µM, HT1080 IDH1KD tx inconclusive, HT1080NT lethal 18µM, DT40 TDP1 no CPT inconclusive
COc1cccc2oc3cc(C#Cc4ccccn4)ccc3c(=O)c12	DT40 TDP1 CPT inconclusive, IL1B secr inh -55, DT40 TDP1 no CPT inconclusive
CCOc1ccccc1CNS(=O)(=O)c1cnc[nH]1	none
C=C1C=C(C(F)F)n2ncc(C(=O)NCc3ccc(Cl)cc3Cl)c2N1	DT40 TDP1 CPT 8.9µM, DT40 TDP1 no CPT 16µM (no result: IL1B secr inh, HT1080 IDH1KD tx, HT1080NT lethal)
O=C1C=CC(=O)N1c1ccc2c(c1)C(NC(=O)C(F)(F)F)c1ccccc1-2 (centres undefined)	DT40 TDP1 CPT 1.3µM, IL1B secr inh -81, HT1080 IDH1KD tx inconclusive, DT40 TDP1 no CPT 1.8µM
Fc1ccc(COc2ccc3ccccc3c2CNc2nn[nH]n2)cc1	HT1080 IDH1KD tx inconclusive, HT1080NT lethal inconclusive
CC(C)(C)OC(=O)NCCCC[C@H](NC(=O)c1[nH]cnc1C(=O)N[C@@H](Cc1ccccc1)C(=O)OCc1ccccc1)C(=O)OC(C)(C)C	DT40 TDP1 CPT inconclusive, HT1080NT lethal inconclusive, DT40 TDP1 no CPT inconclusive
CCCCCN(C(=O)CCC(=O)OCC(=O)NCCc1ccccc1)c1c(N)n(CCCC)c(=O)[nH]c1=O	none
O=C(COc1ccc(F)cc1Br)NCC1(N2CCCCC2)CCCCC1	DT40 TDP1 CPT inconclusive, DT40 TDP1 no CPT inconclusive
CCc1nc2ccc(C(=O)Nc3cccc(OCC(=O)N(C)C)c3)cn2c1N(CC)CCN(C)C	none
COc1ccc(CCNCC(=O)Nc2ccccc2C(F)(F)F)cc1	DT40 TDP1 CPT inconclusive, DT40 TDP1 no CPT inconclusive
C=CCN1C(=O)C(C)(C)N(C(C)=O)c2ccccc21	none
O=C(CN1CCCC1)N/N=C/c1c(O)ccc2ccccc12	DT40 TDP1 CPT inconclusive, HT1080 IDH1KD tx 16µM, HT1080NT lethal inconclusive, DT40 TDP1 no CPT inconclusive
CCN(C(=O)COc1ccccc1)C1CCCCC1	DT40 TDP1 CPT 21µM, DT40 TDP1 no CPT inconclusive
N#C/C(=C/c1ccc(N2CCCCC2)o1)c1cccc(F)c1	DT40 TDP1 CPT 10µM, HT1080 IDH1KD tx 4µM, HT1080NT lethal inconclusive, DT40 TDP1 no CPT 15µM
Cc1cc(C)cc(C(N)=Nc2cccc(C#N)c2)c1	DT40 TDP1 no CPT inconclusive
O=C1N(Cc2cccc(Cl)c2)C[C@@H]2C[C@@H](c3c[nH]c4ccccc34)N3CCC[C@@]123	DT40 TDP1 CPT inconclusive, HT1080NT lethal inconclusive, DT40 TDP1 no CPT 14.6µM
COc1ccc(N2CCN(C(=O)CSc3ncccc3-c3nc4ccccc4[nH]3)CC2)cc1	DT40 TDP1 CPT 18µM, DT40 TDP1 no CPT 29µM
Cc1cccc(N2CCN(C(=O)C3CCN(C(=O)c4cc5sccc5n4C)CC3)CC2C)c1 (centres undefined)	DT40 TDP1 CPT 13µM, DT40 TDP1 no CPT 5.17µM (no result: IL1B secr inh, HT1080 IDH1KD tx, HT1080NT lethal)
COc1ccc(NC2=NC3(CCCCC3)N=C(N)N2)cc1	IL1B secr inh -85.5
O=c1oc2ccccc2cc1-c1cn2cc(Cc3ccc(Br)cc3)sc2n1	DT40 TDP1 CPT 1.3µM, DT40 TDP1 no CPT 0.58µM (no result: IL1B secr inh, HT1080 IDH1KD tx, HT1080NT lethal)
O=C(Nc1ccc(NC(=O)c2cccs2)cc1)c1ccccc1	IL1B secr inh inconclusive
COc1ccc(C(=O)/C=C/c2cn(CC(O)CN3CCc4ccccc43)c3ccccc23)cc1OC (centres undefined)	DT40 TDP1 CPT 3.3µM, DT40 TDP1 no CPT 4.1µM (no result: IL1B secr inh, HT1080 IDH1KD tx, HT1080NT lethal)
CCOC(=O)N1CCN(C(=O)CCS(=O)(=O)c2ccc3c(c2)CCN3C(=O)CC)CC1	none
